Results filed as inconclusive are left out. A structure can be active in one record and inactive in another. The source made the active and inactive calls. How the source made its calls, unless noted: active means hit-call score of the fitted dose curve at least 0.9, where 1 is the maximum; inactive means score below 0.9.
Tests used:
SERPINA7 (gene 6906) = test: CCTE_GLTED_hTBG: CCTE's human Thyroxine-binding Globulin (TBG) Inhibition Assay, Great Lakes Toxicology and Ecology Division (GLTED) Lab (AID 2284343; active means hit-call score of the fitted dose curve at least 0.9, where 1 is the maximum;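 further: active chemicals lower fluorescence versus DMSO baseline by displacing probe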)
Outline: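 Measures how far test chemicals displace ANSA bound to purified human TBG. The read-out is fluorescence at 380 nm excitation and 475 nm emission, taken after 2 h of incubation.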

[1] = system: guinea pig Dopamine Transporter (DAT), gene 100714898; test: NVS_TR_gDAT: NovaScreen (NVS) Transporter Assay for guinea pig Dopamine Transporter (DAT) (AID 2283369; active means hit-call score of the fitted dose curve at least 0.9, where 1 is the maximum;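 further: active compounds lower bound radioligand signal relative to DMSO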)
Outline: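 Primary pass: duplicate wells at 25 uM, threshold e.g. 30% inhibition. Follow-up: singleton concentration-response, highest 50 uM. Radioligand binding on guinea pig striatal membranes, 2 h, filtration scintillation detection.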

[2] = CCTE_Shafer_MEA_acute_burst_duration_mean: CCTE's Neural Acute Assay for Mean Burst Duration, Shafer Lab (AID 2284014);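 further: hits are decreases in mean burst duration relative to DMSO controls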
Outline: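 Read-out is the per-well percent change in mean burst duration (first to last spike within a single-electrode burst) between 40-min recordings before and after compound. Cultures were primary rat cortical neurons on MEAs, dosed at 0.03-40 uM on DIV 13 or 15.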

[3] = CCTE_Shafer_MEA_acute_per_burst_spike_number_mean: CCTE's Neural Acute Assay for Average Number of Spikes Per Burst, Shafer Lab (AID 2284015);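 further: hits are decreases in mean spikes per burst versus baseline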
Outline: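 Read-out: percent change in mean spikes per burst, each well's post-exposure 40-min recording versus its own 40-min baseline. Rat cortical cultures, DIV 13 or 15, compounds 0.03-40 uM; DMSO is negative control, loss-of-signal fitting.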

[4] = CCTE_Shafer_MEA_acute_interburst_interval_mean: CCTE's Neural Acute Assay for Mean Interburst Interval, Shafer Lab (AID 2284016);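 further: percent change of mean interburst interval versus each well's own pre-dose baseline; curves fitted for decrease in interburst interval relative to DMSO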
Outline: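 Rat cortical cultures, DIV 13/15; 20 min equilibration, 40 min baseline, compound 0.03-40 uM, 40 min re-recording, 37 C. Spikes detected at 8x rms noise (300-5000 Hz band-pass). Endpoint: % change in interburst interval, fitted in loss direction vs DMSO.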

[5] = CCTE_Shafer_MEA_acute_burst_percentage_mean: CCTE's Neural Acute Assay for Percentage of Spikes in a Burst, Shafer Lab (AID 2284017);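 on AC50: curve fitted for loss of signal so potency reflects decreased burst percentage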
Outline: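 Rat cortical cultures, DIV 13/15, 37 C. Spikes detected at 8x rms noise (300-5000 Hz band-pass). Burst spikes/total spikes averaged across electrodes per well; % change post- vs pre-treatment (40 min each), loss-of-signal fit vs DMSO.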

[6] = CCTE_Shafer_MEA_acute_burst_percentage_std: CCTE's Neural Acute Assay for Standard Deviation of Burst Percentage, Shafer Lab (AID 2284018);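 further: fitted in the negative direction so actives lower burst percentage SD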
Outline: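 Value is percent change from baseline in the across-electrode SD of spikes-in-bursts percentage, wells with >/= 10 active electrodes. Acute 40-min exposure to 0.03-40 uM on DIV 13 or 15 rat cortical cultures, recorded at 37 C after 40-min baseline.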

[7] = CCTE_Shafer_MEA_acute_per_network_burst_electrodes_number_mean: CCTE's Neural Acute Assay for Mean Number of Electrodes in a Network Burst, Shafer Lab (AID 2284021);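 further: curves fitted for decreases only so hits reduce electrodes per burst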
Outline: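 Percent change from baseline in average electrode count per network burst, rat cortical cultures on 48-well MEAs; 40-min recordings each side of exposure, DIV 13 or 15; threshold 8x rms noise; DMSO as negative control.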

[8] = CCTE_Shafer_MEA_acute_cross_correlation_HWHM: CCTE's Neural Acute Assay for Cross Correlation at Half Width at Half Maximum, Shafer Lab (AID 2284026);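 further: percent change per well from pre-dose baseline in spike cross-correlogram half width; hits are a decrease in cross-correlogram half width relative to DMSO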;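 on outcome: spontaneous network firing of rat primary cortical neurons on multiwell microelectrode arrays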
Outline: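 Percent change in cross-correlogram half width at half maximum, narrower meaning more synchrony, was derived per well from paired 40-min recordings before and during exposure to 0.03-40 uM compound in rat cortical cultures at 37 C.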

[9] = CCTE_Shafer_MEA_acute_synchrony_index: CCTE's Neural Acute Assay for Synchrony, Shafer Lab (AID 2284027);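 further: network synchrony index of spontaneous spiking in primary rat cortical neurons on MEAs; fitted for loss of signal so actives lower synchrony relative to DMSO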
Outline: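 Spontaneous firing of mature rat cortical networks is captured extracellularly on microelectrode arrays at 37 C, with wells needing ≥10 active electrodes. Each compound (0.03-40 uM) is judged by the change in synchrony index from baseline over 40 min.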

[10] = CCTE_Shafer_MEA_acute_LDH: CCTE's Lactate Dehydrogenase Assay for Cytotoxicity in the Neural Acute Assay, Shafer Lab (AID 2284086; active means hit-call score of the fitted dose curve at least 0.9, where 1 is the maximum;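 further: active means LDH release rises above DMSO vehicle level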)
Outline: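 Released lactate dehydrogenase, read at 490 nm, indicated cytotoxicity after acute 40-min compound treatment of rat cortical neuron networks grown on 48-well MEA plates.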

[11] = read-out: Collagen I, COL1A1 (gene 1277); test: BSK_hDFCGF_CollagenI: BioMAP Diversity Plus: hDFCGF Assay for Collagen I Biomarker Activity (AID 2284250); details: primary human foreskin fibroblasts
Outline: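 Cells were primary human foreskin fibroblasts treated for 24 h. Collagen I levels were then determined by ELISA and compared against DMSO controls.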

[12] = read-out: Interleukin-8 (IL8), CXCL8 (gene 3576); test: BSK_KF3CT_IL8: BioMAP Diversity Plus: KF3CT Assay for Interleukin-8 (IL8) Biomarker Activity (AID 2284254); details: primary human keratinocytes with fibroblasts
Outline: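 Using parallel SRB-stained cultures to flag overt toxicity, the study quantified IL-8 by ELISA in human keratinocyte–foreskin fibroblast co-cultures 24 h after dosing, with DMSO as negative control and baseline.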

KRT18 (gene 3875) = test: BSK_BE3C_Keratin818: BioMAP Diversity Plus: BE3C Assay for Keratin 818 Biomarker Activity (AID 2284282); details: primary human bronchial epithelial cells
Outline: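 BE3C: human bronchial epithelial primary cells, 24 h exposure, Keratin 8/18 ELISA; DMSO = negative control/baseline; cytotoxicity by parallel SRB stain (0.1% SRB after 10% TCA fixation, 560 nm).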

[13] = target: human Peroxisome Proliferator-activated Receptor alpha (PPARa), PPARA (gene 5465) (UniProt Q07869); test: NVS_NR_hPPARa: NovaScreen (NVS) Nuclear Receptor Binding Assay for human Peroxisome Proliferator-activated Receptor alpha (PPARa) (AID 2283359; active means hit-call score of the fitted dose curve at least 0.9, where 1 is the maximum;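 further: activity means loss of TR-FRET signal versus DMSO baseline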)
Outline: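 Chemicals were first screened in duplicate at 25 uM, and active ones were retested across concentration series. Binding was monitored by TR-FRET one hour after dosing, with decreased signal against DMSO counted as activity.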

[14] = CCTE_Shafer_MEA_dev_firing_rate_mean: CCTE's Neural Network Formation Assay for Mean Firing Rate, Shafer Lab (AID 2284031);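 further: AUC of well mean spike rate recorded on DIV 5 7 9 and 12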
Outline: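 Developing rat cortical networks on MEA plates undergo 12-day compound exposure. Firing frequency, averaged across active electrodes, is integrated as area under the curve over four recording days, referenced to DMSO.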

[15] = CCTE_Shafer_MEA_dev_per_burst_spike_percent: CCTE's Neural Network Formation Assay for Percent of Spikes in a Burst, Shafer Lab (AID 2284032)
Outline: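 Rat primary cortical neurons on 16-electrode MEA wells, dosed from plating day 0 for 12 days with renewal on DIV 5 and 9; spikes-in-bursts percentage averaged over bursting electrodes, collapsed as AUC across days 5, 7, 9, 12; loss direction versus DMSO.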

[16] = CCTE_Shafer_MEA_dev_active_electrodes_number: CCTE's Neural Network Formation Assay for Number of Active Electrodes, Shafer Lab (AID 2284040; active means hit-call score of the fitted dose curve at least 0.9, where 1 is the maximum)
Outline: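 Rat cortical primary cultures, 1.5 x 10^5 cells/well, PEI-coated MEA, laminin drop. Continuous exposure DIV 0–12; full media/compound change DIV 5, 9. Readout: electrodes with mean firing ≥5 spikes/min; AUC across days; loss vs DMSO.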

TTR (gene 7276) = test: CCTE_GLTED_hTTR_0.125uM: CCTE's human Transthyretin (hTTR) Inhibition Assay, with 0.125uM TTR, Great Lakes Toxicology and Ecology Division (GLTED) Lab (AID 2284431);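 further: hits lower the fluorescence signal relative to DMSO baseline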
Outline: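 Activity is defined as decreased ANSA fluorescence (ex 380, em 475) from human transthyretin, 0.125uM, following 2-hour chemical exposure in a cell-free setup, with DMSO as baseline.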

[17] = target: sheep Cyclooxygenase-1 (Cox1), PTGS1 (gene 443551) (UniProt P05979); test: NVS_ENZ_oCOX1: NovaScreen (NVS) Enzymatic Assay for sheep Cyclooxygenase-1 (Cox1) (AID 2283239; active means hit-call score of the fitted dose curve at least 0.9, where 1 is the maximum;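 further: actives reduce cyclooxygenase activity so potencies are for inhibitors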)
Outline: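 Tested in duplicate at 25 uM, then in concentration series if active, against seminal vesicle extract from sheep. Enzyme activity was measured colorimetrically at 0.66 hour and normalised to DMSO.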

Chain of human Peroxisome Proliferator-activated Receptor alpha (PPARa), PPARA (gene 5465) (Q07869 whole entry, looked up): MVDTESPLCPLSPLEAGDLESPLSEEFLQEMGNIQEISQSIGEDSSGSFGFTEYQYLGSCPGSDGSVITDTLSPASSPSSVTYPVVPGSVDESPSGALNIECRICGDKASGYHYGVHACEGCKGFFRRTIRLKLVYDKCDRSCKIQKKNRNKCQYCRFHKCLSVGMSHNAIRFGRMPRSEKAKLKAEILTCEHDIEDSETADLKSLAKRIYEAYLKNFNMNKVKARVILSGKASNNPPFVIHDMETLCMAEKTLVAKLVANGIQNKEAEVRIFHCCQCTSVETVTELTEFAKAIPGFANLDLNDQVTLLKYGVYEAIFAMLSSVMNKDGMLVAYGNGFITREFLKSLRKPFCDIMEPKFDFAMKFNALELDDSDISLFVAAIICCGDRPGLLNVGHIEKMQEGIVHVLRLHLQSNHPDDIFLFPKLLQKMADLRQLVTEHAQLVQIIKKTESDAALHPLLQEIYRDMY
Chain of sheep Cyclooxygenase-1 (Cox1), PTGS1 (gene 443551) (P05979 whole entry, looked up): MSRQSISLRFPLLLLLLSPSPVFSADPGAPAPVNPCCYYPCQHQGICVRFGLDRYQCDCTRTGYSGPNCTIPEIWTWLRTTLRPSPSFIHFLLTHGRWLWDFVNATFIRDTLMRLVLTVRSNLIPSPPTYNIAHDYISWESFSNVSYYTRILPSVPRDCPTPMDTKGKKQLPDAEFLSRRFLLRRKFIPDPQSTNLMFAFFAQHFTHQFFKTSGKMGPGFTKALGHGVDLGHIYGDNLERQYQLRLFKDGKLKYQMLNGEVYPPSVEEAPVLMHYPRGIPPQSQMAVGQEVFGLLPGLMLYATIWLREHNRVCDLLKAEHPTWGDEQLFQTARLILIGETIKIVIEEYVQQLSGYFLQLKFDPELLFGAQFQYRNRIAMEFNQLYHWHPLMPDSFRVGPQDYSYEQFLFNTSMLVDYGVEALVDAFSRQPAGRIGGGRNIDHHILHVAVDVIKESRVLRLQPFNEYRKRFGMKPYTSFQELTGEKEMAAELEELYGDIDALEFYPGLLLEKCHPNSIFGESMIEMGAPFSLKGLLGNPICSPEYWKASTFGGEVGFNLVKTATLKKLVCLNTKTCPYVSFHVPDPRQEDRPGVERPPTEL

Structure (SMILES): c1ccc(P(c2ccccc2)c2ccccc2)cc1
- AC50 (SERPINA7 (gene 6906)): 41.7 µM (active)

Structure (SMILES): CC(C)(C)C(O)C(Oc1ccc(-c2ccccc2)cc1)n1cncn1 (configuration not stated)
- AC50 [1]: 18 µM (active)

Structure (SMILES): Oc1ccc(C2(c3ccc(O)cc3)c3ccccc3-c3ccccc32)cc1
- outcome [2]: inactive
- AC50 [3]: 20.5 µM (active)
- outcome [4]: inactive
- AC50 [5]: 24.8 µM (active)
- AC50 [6]: 22.8 µM (active)
- outcome [7]: inactive
- AC50 [8]: 28.1 µM (active)
- AC50 [9]: 25.4 µM (active)
- outcome [10]: inactive
- AC50 [11]: 0.151 µM (active)
- outcome [11]: inactive
- AC50 [12]: 8.38 µM (active)
- outcome [12]: inactive
- AC50 (KRT18 (gene 3875)): 0.15 µM (active)
- outcome (KRT18 (gene 3875)): inactive

Structure (SMILES): CCCCCCCCCCCCCCCC[N+](C)(C)C
- AC50 [13]: 19.9 µM (active)

Structure (SMILES): CC1CCCC1.[C-]#[O+].[C-]#[O+].[C-]#[O+].[Mn]
- outcome [14]: inactive
- outcome [15]: inactive
- outcome [16]: inactive

Structure (SMILES): O=C1Nc2ccc(Cl)cc2C(c2ccccc2)=NC1O (configuration not stated)
- AC50 (SERPINA7 (gene 6906)): 37.3 µM (active)

Structure (SMILES): Cc1ccc(OP(=O)(Oc2ccc(C)cc2)Oc2ccc(C)cc2)cc1 (tested in a mixture with another compound)
- outcome [2]: inactive
- AC50 [3]: 3.99 µM (active)
- AC50 [4]: 7.32 µM (active)
- AC50 [5]: 6.45 µM (active)
- AC50 [6]: 3.66 µM (active)
- AC50 [7]: 7.68 µM (active)
- AC50 [8]: 8.25 µM (active)
- AC50 [9]: 6.01 µM (active)
- outcome [14]: inactive
- outcome [15]: inactive
- outcome [16]: inactive
- outcome [10]: inactive
- AC50 (SERPINA7 (gene 6906)): 1.03 µM (active)

Structure (SMILES): COc1cc(OC)nc(Oc2cccc(Oc3nc(OC)cc(OC)n3)c2C(=O)O)n1
- outcome [13]: inactive

Structure (SMILES): COc1ccc(CO)cc1
- outcome [2]: inactive
- AC50 [3]: 3.71 µM (active)
- outcome [4]: inactive
- AC50 [5]: 3.79 µM (active)
- outcome [6]: inactive
- outcome [7]: inactive
- outcome [8]: inactive
- AC50 [9]: 3.81 µM (active)
- outcome [10]: inactive
- outcome [11]: inactive
- outcome [12]: inactive
- outcome (KRT18 (gene 3875)): inactive

Structure (SMILES): CNC(=N[N+](=O)[O-])NCC1CCOC1 (configuration not stated)
- outcome [14]: inactive
- outcome [15]: inactive
- outcome [16]: inactive

Structure (SMILES): Oc1cc(Cl)ccc1Cl
- AC50 (TTR (gene 7276)): 1.17 µM (active)

Structure (SMILES): Nc1ccc(Cl)c(Cl)c1
- AC50 (TTR (gene 7276)): 18.3 µM (active)

Structure (SMILES): N#Cc1cccc(C#N)c1
- AC50 [17]: 29.2 µM (active)

Structure (SMILES): O=[N+]([O-])O
- outcome [2]: inactive
- outcome [3]: inactive
- outcome [4]: inactive
- outcome [5]: inactive
- outcome [6]: inactive
- outcome [7]: inactive
- outcome [8]: inactive
- outcome [9]: inactive
- outcome [10]: inactive
- outcome [11]: inactive
- outcome [12]: inactive
- outcome (KRT18 (gene 3875)): inactive

Structure (SMILES): O=S(=O)(c1ccccc1)c1ccccc1
- AC50 [1]: 19.9 µM (active)

Structure (SMILES): CC(C)CCCCCCCOP(=O)(Oc1ccccc1)Oc1ccccc1
- AC50 [1]: 12.2 µM (active)
- outcome [14]: inactive
- outcome [15]: inactive
- outcome [16]: inactive

Structure (SMILES): CC(C)(C)C(=O)CCl
- outcome [17]: inactive

Structure (SMILES): S=c1[nH]c2ccccc2[nH]1
- AC50 [17]: 0.984 µM (active)

Structure (SMILES): CC(C)(c1cc(Cl)c(O)c(Cl)c1)c1cc(Cl)c(O)c(Cl)c1
- AC50 [13]: 20.2 µM (active)
- AC50 (SERPINA7 (gene 6906)): 8.77 µM (active)
- AC50 (TTR (gene 7276)): 0.0355 µM (active)

Structure (SMILES): O=P1(NCCCl)OCCCN1CCCl (configuration not stated)
- outcome [17]: inactive

Structure (SMILES): Nc1cc(Cl)cc(Cl)c1
- AC50 (TTR (gene 7276)): 6.93 µM (active)

Structure (SMILES): [CH3][Sn]([CH3])([Cl])[Cl]
- outcome [13]: inactive

Structure (SMILES): c1ccc(Nc2ccc3ccccc3c2)cc1
- outcome [17]: inactive

Structure (SMILES): CNC(=O)Oc1cc(C)c(SC)c(C)c1
- AC50 [1]: 25 µM (active)

Structure (SMILES): CCOP(=O)(OCC)Oc1ccc([N+](=O)[O-])cc1
- AC50 (TTR (gene 7276)): 5.87 µM (active)

Source: PubChem BioAssay (EPA / NIEHS)
